RORgamma inh: inhibitors of mouse ROR gamma transcriptional activity; Drosophila S2 Gal4-RORgamma UAS-luciferase reporter, 20 h; actives 5.4% (n = 310,000); P51450; Potency, µM (highest dose often 53.6 µM), for the others: top-dose activity change, negative = inhibition, actives largely listed as inhibitors; AID 2551; also: nearly all actives have a fitted effect of over 60% in size
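Compounds are pin-transferred onto Drosophila Schneider cells expressing a copper-inducible Gal4–ROR gamma transactivation domain fusion. After 1 hr, copper sulfate is added to 700 uM final; luciferase is read 20 hr later.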
12-LOX inh: inhibitors of human 12S-lipoxygenase ALOX12; P18054; purified 12hLO, xylenol orange hydroperoxide absorbance; Potency, µM (series often up to 108 µM), inactives show at the top dose activity change, negative = inhibition, actives largely listed as inhibitors; actives 1.1% (n = 580,000); AID 1671190
Target sequence (P18054 whole entry, looked up): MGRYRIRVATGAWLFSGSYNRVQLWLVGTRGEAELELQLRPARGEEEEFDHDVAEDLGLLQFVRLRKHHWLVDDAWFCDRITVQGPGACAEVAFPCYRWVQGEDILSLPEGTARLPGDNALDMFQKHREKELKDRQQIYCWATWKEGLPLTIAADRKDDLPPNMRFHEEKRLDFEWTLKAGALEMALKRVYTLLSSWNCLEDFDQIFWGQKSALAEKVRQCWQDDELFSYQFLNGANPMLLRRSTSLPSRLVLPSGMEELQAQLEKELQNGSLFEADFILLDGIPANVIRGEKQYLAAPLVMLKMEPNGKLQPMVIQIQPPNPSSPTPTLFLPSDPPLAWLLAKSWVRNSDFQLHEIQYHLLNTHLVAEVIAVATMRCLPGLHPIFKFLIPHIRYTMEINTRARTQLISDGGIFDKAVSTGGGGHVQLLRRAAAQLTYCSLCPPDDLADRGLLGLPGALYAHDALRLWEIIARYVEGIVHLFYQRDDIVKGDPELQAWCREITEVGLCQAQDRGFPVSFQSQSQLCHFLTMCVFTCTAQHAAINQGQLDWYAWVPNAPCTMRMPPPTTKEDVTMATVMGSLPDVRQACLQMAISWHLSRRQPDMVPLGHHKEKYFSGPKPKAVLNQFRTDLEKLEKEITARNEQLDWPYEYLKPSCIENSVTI
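Purified human 12hLO at 150 nM in 25 mM Hepes, 0.01% Triton X-100, pH 7.0, preincubated 15 min at room temperature with compound. Reaction started with 40 uM arachidonic acid, 30 min at room temperature. Hydroperoxide measured by Fe-xylenol orange, 573/405 nm absorbance ratio.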
VP16 counter: counter-screen for ROR gamma inhibitors: Gal4-VP16 reporter; Drosophila S2 Gal4-VP16 UAS-luciferase, luminescence, 20 h; Potency, µM (titrated, usually from 53.6 µM), for inactives: at the top dose activity, negative = inhibition, usual class: inhibitors; actives 3.5% (n = 310,000);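 also: Gal4-VP16 expression switched on by copper sulfate through the metallothionein promoter; nearly all actives have a fitted effect of over 50% in size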
DT40 TDP1 CPT: growth inhibition of DT40 Tdp1-/-;hTDP1 cells with camptothecin (screen for TDP1 inhibitors); actives 12% (n = 420,000); chicken DT40 Tdp1-/-;hTDP1 cells + 20 nM CPT, ATP luminescence, 48 h; Potency, µM (top dose mostly 46.2 µM), for inactives: at the top dose activity change, negative = growth inhibition, hits mostly inhibitors; also: nearly all actives have a fitted effect of over 55% in size
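Chicken DT40 Tdp1-/- cells complemented with human TDP1, 400 cells/well, exposed to compounds plus 20 nM camptothecin for at least 48 h at 37 C; viability read as ATP content by CellTiter-Glo luminescence.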
TDP1 cell noCPT: qHTS for Inhibitors of human tyrosyl-DNA phosphodiesterase 1 (TDP1): qHTS in cells in absence of CPT. AID 686978, 2013. Potency, µM (top dose mostly 46.2 µM), for inactives: at the highest dose activity change, negative = growth inhibition, most hits filed as inhibitors. DT40 Tdp1-/- hTDP1 cells, no CPT, ATP luminescence, 48 h. actives 15% (n = 420,000); also: nearly all actives have a fitted effect of over 55% in size
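No-CPT arm: Tdp1-/-;hTDP1 DT40 cells (400/well) plus compounds, incubated ≥48 hr at 37 °C. Readout CellTiter-Glo luminescence.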
ELG1 DNA repair: ELG1-dependent DNA repair inhibition; AID 504467; actives 2.3% (n = 330,000); HEK293T ELG1-luciferase reporter, luminescence, 16 h; DNA damage induced by 5-fluorouridine; Potency, µM (series often up to 46.1 µM), inactives show at the top dose activity change, negative = inhibition, most hits filed as inhibitors; also: nearly all actives have a fitted effect of over 55% in size
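DMSO vehicle served as the neutral condition. Each well held 2,000 cells given 5-fluorouridine plus compound; after 16 hr at 37 °C/5% CO2, ONE-Glo was added and luciferase measured 30 min later.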
* hit, by the source's call; ? = inconclusive; / = no result given; [ ] = dose if it differs, or a comment. Sampled rows, rich in hits. Any-hit rate of the full collection: about 15%. Calls follow the shape of the dose curve; as a rule, active = well fitted curve in the direction sought with a large enough effect; inconclusive = small, poorly fitted or top-dose-only effect, or another doubt; inactive = no such curve, though single readings can be large; an effect the other way counts as inactive or inconclusive. % is scaled to controls: 0 for no effect and ±100 for the full control effect; potency is read from the fitted curve at half-maximal effect.

SMILES	RORgamma inh	12-LOX inh	VP16 counter	DT40 TDP1 CPT	TDP1 cell noCPT	ELG1 DNA repair
Cn1cc(CN(C(=O)Nc2ccccc2)C2CCCCC2)c2ccccc21	/	-4.9%	/	6.51µM*	8.2µM*	/
COc1ccc(NC(=S)N(CCc2nc3cc(C)c(C)cc3[nH]2)Cc2cccnc2)cc1	-28.4%	-8.4%	?	-27.7%	-28.1%	16.4µM*
CC(=O)c1c(C)[nH]c(C(=O)OCc2nnc(-c3ccccc3)o2)c1C	17.5%	0.0%	1.5%	?	13µM*	?
N#CCSC1=Nc2ccccc2CS1	/	-10.8%	/	/	/	/
COc1ccc(CCC(=O)N2CC[C@H]3C(=O)NCCCCCCN(Cc4ccncc4)[C@@H]3C2)cc1	/	72.0%	/	/	/	/
O=C(c1ccc(NS(=O)(=O)c2ccccc2)cc1)N1CCOCC1	26.3%	-9.3%	-7.7%	6.5%	10.3µM*	0.0%
Cc1cc(C)c(C(=O)CSc2nc3ccccc3c(=O)[nH]2)cc1C	-2.7%	0.0%	-1.5%	-19.0%	?	?
COC(=O)C1=CN(c2ccc(OC)cc2)C(N)=C(C#N)C1c1cccc2ccccc12 (centres undefined)	/	?	/	5.8µM*	5.17µM*	/
Cc1ccsc1/C=N/NC(=O)c1nnn(-c2nonc2N)c1CSc1ccccc1	2.51µM*	22.1%	3.98µM*	-24.9%	16.1%	?
CC(C)(C)C(=O)C(Cl)C(=O)Nc1ccccc1 (centres undefined)	-18.6%	-8.9%	?	5.17µM*	4.11µM*	?
Cc1cnc(NC2=NCCC2)s1	7.08µM*	-3.2%	?	9.1%	9.0%	-18.5%
O=C1N(Cc2cccc(Cl)c2)C[C@@H]2C[C@@H](c3cccn3-c3nccs3)N3CCC[C@@]123	-26.7%	-17.8%	19.0%	?	16.4µM*	0.6%
NC(=O)C1CCN(C(=O)c2ccc3nc(C(F)(F)F)sc3c2)CC1	/	-5.7%	/	/	/	/
CC1CC(C)CN(C(=O)c2ccc(S(=O)(=O)N3CC(C)CC(C)C3)cc2)C1 (centres undefined)	4.5%	-5.7%	-3.8%	23.1µM*	18.4µM*	?
Cc1ccc(C)c(Oc2ccc(CNC(=O)c3nccnc3N)cn2)c1	/	-2.0%	/	/	/	/
O=C(NC(=S)NCC1CCCO1)c1ccccc1F (centres undefined)	?	-0.2%	2.0%	-9.8%	-8.1%	?
CSc1nc(N)c2c(n1)NC1=C(C(=O)CC(C)(C)C1)C2c1ccccc1 (centres undefined)	/	0.4%	/	/	/	/
COc1ccc(/C=C/C(=O)Oc2ccccc2Cl)cc1	/	-1.9%	/	/	/	/
O=C(NCc1ccc2[nH]c3c(c2c1)CCCC3)N1CCOCC1	-1.2%	/	-1.1%	/	/	?
COc1ccc(C(CNC(=O)c2nn(Cc3ccccc3)c(=O)c3ccccc23)N2CCCC2)cc1 (centres undefined)	/	-10.1%	/	/	/	/
O=C(Nc1ccc2oc(-c3cc(Br)ccc3Cl)nc2c1)c1ccc2ccccc2c1	/	?	/	16.4µM*	11.6µM*	/
O=C(NCCCN1CCN(c2ccc(F)cc2)CC1)c1ccc2nc(Cc3ccccc3)oc2c1	/	?	/	13µM*	20.6µM*	/
COc1cccc(CNC2CCCC2)c1OCc1ccccc1F	/	-15.8%	/	/	/	/
CC(C)c1cnc(-c2ccncc2)[nH]1	/	10.0%[12.5 µM]	/	/	/	/
